Assay [1] deals with Nuclear receptor coactivator 3 (Homo sapiens) (UniProt Q9Y6Q9). Description: NCOA3 GAL4-fusion reporter inhibition – cell-based, luminescence, quadruplicate, confirmation (AID 588792;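 active = mean inhibition over 43.08%, the solvent-only control mean plus 3 SD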;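 also: 0% = DMSO treated cells and 100% = gossypol at 36 µM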). Conditions: HEK293 GAL4-SRC3 luciferase reporter, at 3.6 µM, active compounds read high. In general terms: Reporter assays use an easily measured gene product as a stand-in for the process of interest.

In assay [2] the test system is transactivating tegument protein VP16 (Human herpesvirus 1), Gal4-VP16 luciferase reporter. The experiment in a line: repression of VP16-driven luciferase reporter – cell-based, luminescence, high throughput, counter-screen for SRC3 inhibitor project (AID 588794; in the data active = inhibition above about 30%). The settings on record: mammalian cells, at 3.6 µM, active compounds read high.
Assay [3] has as its target Nuclear receptor coactivator 1 (Homo sapiens) (UniProt Q15788). Description: NCOA1 GAL4-fusion reporter inhibition – cell-based, luminescence, quadruplicate, confirmation (AID 588820;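 active = mean inhibition above 46.68%, the untreated control wells mean plus 3 SD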;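 also: 0% = DMSO wells and 100% = gossypol 36 µM treated wells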). The settings on record: HEK293 GAL4-SRC1 luciferase reporter, at 3.6 µM, active compounds read high.
The nature of assay [4]: repression of VP16-driven luciferase reporter – cell-based, luminescence, high throughput, counter-screen for SRC1 inhibitor project (AID 588824; in the data active = inhibition above about 25%). The settings on record: cell-based VP16 transactivation luciferase luminescence; at 3.6 µM; active compounds read high.
The nature of assay [5]: StAR promoter reporter inhibitors, counter-screen for LRH-1 inverse agonist project, cell-based, luminescence, high throughput (AID 651611). The settings on record: StAR promoter luciferase reporter counterscreen, at 3.6 µM, active compounds read high. In general terms: A counterscreen serves to expose hits that act by an unwanted route or on another target.
Assay [6] concerns the target Nuclear receptor subfamily 5 group A member 2 (Homo sapiens) (UniProt O00482). The experiment in a line: NR5A2 activity suppression in reporter cells – cell-based, luminescence, confirmation (AID 651613; in the data active = inhibition above about 42%;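 also: HEK293T cells co-transfected with LRH-1 and StAR promoter luciferase reporter; 0% = vehicle wells and 100% = parental cells lacking receptor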). The settings on record: cell-based LRH-1 luciferase reporter, inverse agonism; at 3.6 µM; active compounds read high.
The target of assay [7] is Steroidogenic factor 1 (Homo sapiens) (UniProt Q13285). Description: inverse agonism at SF1 nuclear receptor – cell-based, luminescence, high throughput, counter-screen for LRH-1 inverse agonist project (AID 651614; in the data active = inhibition above about 44%;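 also: cells cotransfected with StAR promoter reporter and SF1 expression vector; 0% = vehicle on cells with receptor and 100% = vehicle on cells lacking receptor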). The settings on record: cell-based SF1 luciferase reporter, at 3.6 µM, active compounds read high.
Assay [8] can be described thus: compounds suppressing VP16-driven luciferase signal – cell-based, luminescence, high throughput, counter-screen for LRH-1 inverse agonist project (AID 651615; in the data active = inhibition above about 33%). The settings on record: Gal4-VP16 luciferase reporter cells, at 3.6 µM, active compounds read high.
A short description of assay [9]: reduced OD of V66 E. coli with T4 gene 2 phage – absorbance, RecBCD inhibitor project, confirmation (AID 651982;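 active = mean inhibition over triplicates exceeding the hit threshold derived in the original primary screen, cut at about 11% in these data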). The settings on record: E. coli V66 + T4 2- phage, growth OD; at 11.9 µM; active compounds read high.
Assay [10] is described as follows: bacterial growth inhibition – absorbance, high throughput, counter-screen for RecBCD inhibitor project (AID 651983; in the data active = inhibition above about 20%;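 also: E. coli strain V66 grown with compound alone and no phage infection; 0% = bacteria with DMSO vehicle only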). Conditions: E. coli viability, absorbance (OD) growth; at 11.9 µM; active compounds read high.
Assay [11] is described as follows: reduced optical density, T4-challenged addAB+ bacteria – absorbance, E. coli V3065, T4 phage, counter-screen for RecBCD inhibitor project, confirmation (AID 651984;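 active = mean inhibition above the solvent-only control wells' mean plus 3 SD, cut at about 22% in these data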;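 also: higher means less bacterial growth from phage killing when AddAB is blocked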). Conditions: E. coli expressing H. pylori AddAB + T4 phage, OD growth; at 11.9 µM; active compounds read high; gene 2 mutant T4, recBCD-deleted host.

This passage reports inhibition results from PubChem BioAssay.

SMILES strings stand for the structures. The list shows a part of the results. Active and inactive are the calls of the source. Rule as the data show it, unless noted: active = inhibition above about 28%; inactive = the rest.

Chain of Steroidogenic factor 1 (Homo sapiens) (Q13285 whole entry, looked up, the tested form may be a part): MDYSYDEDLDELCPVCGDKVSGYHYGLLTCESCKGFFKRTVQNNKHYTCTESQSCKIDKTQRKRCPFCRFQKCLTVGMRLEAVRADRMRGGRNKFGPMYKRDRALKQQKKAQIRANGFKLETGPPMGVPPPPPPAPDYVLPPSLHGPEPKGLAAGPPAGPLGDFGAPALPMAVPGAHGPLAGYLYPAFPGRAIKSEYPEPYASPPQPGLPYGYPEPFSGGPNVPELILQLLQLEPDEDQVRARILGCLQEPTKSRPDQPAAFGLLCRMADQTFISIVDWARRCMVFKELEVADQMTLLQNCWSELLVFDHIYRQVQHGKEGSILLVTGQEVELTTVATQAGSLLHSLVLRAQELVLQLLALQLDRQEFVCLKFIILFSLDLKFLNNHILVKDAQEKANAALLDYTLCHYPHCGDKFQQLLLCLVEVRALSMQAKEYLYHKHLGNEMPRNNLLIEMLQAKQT
Chain of Nuclear receptor coactivator 1 (Homo sapiens) (Q15788 whole entry, looked up, the tested form may be a part): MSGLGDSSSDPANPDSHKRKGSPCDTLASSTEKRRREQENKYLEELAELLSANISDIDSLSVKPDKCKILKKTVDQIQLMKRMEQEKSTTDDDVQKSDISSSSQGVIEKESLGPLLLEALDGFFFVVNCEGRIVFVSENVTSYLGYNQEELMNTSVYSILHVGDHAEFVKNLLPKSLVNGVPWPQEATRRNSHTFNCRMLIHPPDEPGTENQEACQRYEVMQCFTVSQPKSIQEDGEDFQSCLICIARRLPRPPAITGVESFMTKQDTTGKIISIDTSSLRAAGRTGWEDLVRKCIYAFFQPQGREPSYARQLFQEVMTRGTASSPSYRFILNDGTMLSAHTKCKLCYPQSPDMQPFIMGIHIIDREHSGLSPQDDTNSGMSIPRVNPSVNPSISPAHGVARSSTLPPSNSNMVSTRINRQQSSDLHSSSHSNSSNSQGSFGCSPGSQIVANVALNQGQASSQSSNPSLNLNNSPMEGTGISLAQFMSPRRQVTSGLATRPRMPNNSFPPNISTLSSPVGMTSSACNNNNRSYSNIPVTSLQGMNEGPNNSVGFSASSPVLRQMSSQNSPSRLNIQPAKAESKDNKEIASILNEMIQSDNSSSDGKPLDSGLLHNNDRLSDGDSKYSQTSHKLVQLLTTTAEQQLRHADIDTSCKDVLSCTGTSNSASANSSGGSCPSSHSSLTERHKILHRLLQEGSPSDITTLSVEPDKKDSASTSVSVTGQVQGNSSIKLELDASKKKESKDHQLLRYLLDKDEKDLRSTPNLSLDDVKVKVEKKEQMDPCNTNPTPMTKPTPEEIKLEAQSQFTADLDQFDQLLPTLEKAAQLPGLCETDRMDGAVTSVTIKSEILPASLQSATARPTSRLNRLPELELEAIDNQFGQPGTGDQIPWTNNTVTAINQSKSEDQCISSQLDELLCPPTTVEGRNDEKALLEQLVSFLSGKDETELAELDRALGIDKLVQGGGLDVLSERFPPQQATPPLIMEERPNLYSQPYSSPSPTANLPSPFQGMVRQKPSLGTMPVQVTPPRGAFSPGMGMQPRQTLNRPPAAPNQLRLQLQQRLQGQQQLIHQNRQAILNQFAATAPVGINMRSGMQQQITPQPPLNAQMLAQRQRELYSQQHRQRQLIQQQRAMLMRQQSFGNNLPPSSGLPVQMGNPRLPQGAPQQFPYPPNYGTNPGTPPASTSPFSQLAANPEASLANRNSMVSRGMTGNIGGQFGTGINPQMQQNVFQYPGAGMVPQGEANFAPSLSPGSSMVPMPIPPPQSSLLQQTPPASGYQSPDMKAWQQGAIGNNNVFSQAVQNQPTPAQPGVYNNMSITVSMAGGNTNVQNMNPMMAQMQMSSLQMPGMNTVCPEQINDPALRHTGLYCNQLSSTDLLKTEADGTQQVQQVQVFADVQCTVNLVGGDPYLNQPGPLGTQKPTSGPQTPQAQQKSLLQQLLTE
Chain of Nuclear receptor coactivator 3 (Homo sapiens) (Q9Y6Q9 whole entry, looked up, the tested form may be a part): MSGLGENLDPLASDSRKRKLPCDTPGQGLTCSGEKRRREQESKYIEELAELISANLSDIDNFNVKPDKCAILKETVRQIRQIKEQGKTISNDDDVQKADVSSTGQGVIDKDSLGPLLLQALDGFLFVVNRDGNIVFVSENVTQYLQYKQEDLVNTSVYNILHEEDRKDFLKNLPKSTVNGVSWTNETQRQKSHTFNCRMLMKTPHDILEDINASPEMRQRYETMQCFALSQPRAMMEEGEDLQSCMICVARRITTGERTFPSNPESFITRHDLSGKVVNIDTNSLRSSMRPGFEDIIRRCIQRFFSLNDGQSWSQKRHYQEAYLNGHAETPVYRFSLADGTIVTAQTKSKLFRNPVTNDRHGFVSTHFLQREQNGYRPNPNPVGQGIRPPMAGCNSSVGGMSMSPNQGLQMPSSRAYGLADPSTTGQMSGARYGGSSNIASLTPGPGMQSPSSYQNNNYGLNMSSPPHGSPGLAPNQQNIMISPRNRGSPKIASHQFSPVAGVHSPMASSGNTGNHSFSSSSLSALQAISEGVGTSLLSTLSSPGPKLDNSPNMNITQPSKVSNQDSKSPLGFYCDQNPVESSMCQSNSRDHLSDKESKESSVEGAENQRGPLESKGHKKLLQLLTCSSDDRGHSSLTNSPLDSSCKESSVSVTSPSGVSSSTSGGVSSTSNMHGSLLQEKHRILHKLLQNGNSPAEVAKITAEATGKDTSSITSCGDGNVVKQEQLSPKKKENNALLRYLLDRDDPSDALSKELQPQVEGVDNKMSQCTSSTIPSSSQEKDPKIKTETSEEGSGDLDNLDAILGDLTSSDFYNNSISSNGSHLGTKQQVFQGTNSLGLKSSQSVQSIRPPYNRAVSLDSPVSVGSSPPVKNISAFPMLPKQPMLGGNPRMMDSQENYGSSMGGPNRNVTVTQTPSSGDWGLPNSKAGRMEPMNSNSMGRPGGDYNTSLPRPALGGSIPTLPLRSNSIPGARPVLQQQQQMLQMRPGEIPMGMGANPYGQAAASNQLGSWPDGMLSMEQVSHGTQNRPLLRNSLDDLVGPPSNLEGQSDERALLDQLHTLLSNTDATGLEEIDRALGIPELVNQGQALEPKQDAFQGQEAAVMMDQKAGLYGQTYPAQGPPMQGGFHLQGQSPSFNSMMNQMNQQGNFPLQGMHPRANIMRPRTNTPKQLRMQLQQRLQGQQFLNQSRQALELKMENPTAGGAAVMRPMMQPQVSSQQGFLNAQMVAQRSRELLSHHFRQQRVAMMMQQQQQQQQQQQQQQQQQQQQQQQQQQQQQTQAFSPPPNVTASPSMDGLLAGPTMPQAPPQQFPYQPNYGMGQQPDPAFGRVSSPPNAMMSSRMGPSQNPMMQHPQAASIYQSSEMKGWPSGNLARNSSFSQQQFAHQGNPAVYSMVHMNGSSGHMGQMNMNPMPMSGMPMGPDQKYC
Chain of Nuclear receptor subfamily 5 group A member 2 (Homo sapiens) (O00482 whole entry, looked up): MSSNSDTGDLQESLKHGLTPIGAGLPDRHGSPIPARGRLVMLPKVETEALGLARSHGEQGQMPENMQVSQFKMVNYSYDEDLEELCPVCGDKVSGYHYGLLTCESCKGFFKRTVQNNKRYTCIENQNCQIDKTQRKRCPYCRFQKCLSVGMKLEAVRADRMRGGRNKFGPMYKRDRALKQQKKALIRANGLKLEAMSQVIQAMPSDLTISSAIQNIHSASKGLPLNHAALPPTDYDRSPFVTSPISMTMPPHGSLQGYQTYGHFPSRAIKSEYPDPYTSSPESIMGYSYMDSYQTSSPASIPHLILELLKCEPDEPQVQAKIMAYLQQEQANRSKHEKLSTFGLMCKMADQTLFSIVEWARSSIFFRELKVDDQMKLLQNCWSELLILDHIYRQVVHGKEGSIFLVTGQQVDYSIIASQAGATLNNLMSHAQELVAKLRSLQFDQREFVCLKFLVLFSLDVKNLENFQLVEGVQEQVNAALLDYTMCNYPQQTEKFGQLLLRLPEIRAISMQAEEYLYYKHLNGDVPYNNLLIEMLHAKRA

In general, inhibition refers to the drop in the measured response relative to a control, in per cent. On to `COc1ccc(C=C2CS(=O)(=O)CC(=Cc3ccc(OC)cc3)C2=O)cc1`, for which the inhibition in assay [1] is 29.7% (inactive); in [2], 46.8% (active); in [3], -73.9% (inactive); in [4] it was 55.9% (active); in assay [5], 43.9% (active); in assay [6], 83% (active). Further, the inhibition was 83.7% (active) in assay [7] and 80.1% (active) in [8].
`COc1cccc(/C=N/Nc2ncnc3c2ncn3Cc2ccccc2)c1O`: the inhibition in assay [1] was 58.9% (active); in [2], 31% (active); in assay [3], 48% (active); in [4] it was 28.4% (active); in assay [5], 84.4% (active); in [6], 99.4% (active). Besides, the inhibition is 86.1% (active) in assay [7] and 78.3% (active) in assay [8].
Turning to `CCCCCCCCCn1ccc(=N)cc1`, the inhibition was 68.9% (active) in assay [1]; 84.2% (active) in assay [2]; 58.6% (active) in assay [3]; 85.2% (active) in assay [4]; 72.7% (active) in assay [5]; 102% (active) in assay [6]. Moreover, the results for the inhibition in assay [7] and in [8] were 91.3% (active) and 85.9% (active), respectively.
Regarding `O=C(NN=Cc1ccccc1O)NN=Cc1ccccc1O`, the inhibition is 48.5% (active) in [1]; 80% (active) in [2]; 24.6% (inactive) in [3]; 77.1% (active) in assay [4]; 69.9% (active) in [5]; 97.3% (active) in assay [6]. For the same molecule, the inhibition in assay [7] is 86.7% (active); in assay [8], 81.8% (active); in assay [9], 1.25% (inactive); in assay [10], 2.69% (inactive); in assay [11] it was 6.88% (inactive).
With `CCn1cc(/C=C/c2cc[n+](C)cc2)c2ccccc21`, the inhibition in [1] is 21.5% (inactive); in [2] it was 38.4% (active); in assay [3], 3.02% (inactive); in assay [4], 47.3% (active); in [5], 40.5% (active); in [6] it was 65.9% (active). For the same molecule, the inhibition is 66.8% (active) in [7] and 57.1% (active) in [8].
Regarding `CCC(C)N(CC(=O)Nc1cccc(C)c1C)C(=O)CCl` (stereo unspecified), the inhibition in assay [1] is 80% (active); in [2] it was 67% (active); in assay [3] it was 52% (active); in assay [4], 71% (active); in assay [5], 69.2% (active); in [6] it was 84.8% (active). Moreover, the values for the inhibition in assay [7] and in [8] were 78.8% (active) and 77.9% (active), respectively.
Turning to `Cc1ccccc1CN1CC2=C(CCN(Cc3ccccc3)C2=O)N2CCN=C12`, the inhibition is 47.9% (active) in assay [1]; 70.7% (active) in assay [2]; 53.7% (active) in [3]; 66.9% (active) in assay [4]; 76.9% (active) in assay [5]; 96.3% (active) in assay [6]. In addition, the inhibition in assay [7] was 88.7% (active); in assay [8], 77.8% (active).
For `CC(=NNC(=S)Nc1ccc(C)cc1)c1ccccn1`, the inhibition is 59% (active) in [1]; 69.9% (active) in assay [2]; 46.8% (active) in assay [3]; 66% (active) in [4]; 66.1% (active) in [5]; 68.7% (active) in assay [6]. Besides, the inhibition was 85.4% (active) in [7] and 52.6% (active) in [8].
`CCCOC(c1ccccc1)(c1ccc(C(F)(F)F)cc1)C(Oc1nc(C)cc(C)n1)C(=O)O` (stereo unspecified): the inhibition is 51.2% (active) in [1]; 67% (active) in [2]; 51.6% (active) in assay [3]; 68.1% (active) in assay [4]; 75.5% (active) in assay [5]; 96.3% (active) in [6]. Also, the figures for the inhibition in assay [7] and in [8] were 90.2% (active) and 75.5% (active), respectively.
With `NS(=O)(=O)c1ccc(NC(=O)/C=C/c2ccc3c(c2)OCO3)cc1`, the inhibition in [1] is 10.8% (inactive); in assay [2] it was 53.6% (active); in assay [3] it was 17.1% (inactive); in assay [4] it was 52% (active); in [5], 47% (active); in [6] it was 61.7% (active). Besides, the inhibition in assay [7] was 62.2% (active); in [8], 66.2% (active).
On to `CCCCCCn1c2c(c(=N)c3c1CCC3)CCC2`, for which the inhibition in assay [1] is 61.3% (active); in [2], 76.9% (active); in assay [3], 55.4% (active); in [4], 76.4% (active); in assay [5], 68.7% (active); in assay [6] it was 110% (active). In addition, the inhibition in assay [7] is 91.7% (active); in assay [8] it was 93.6% (active).
With `CC1CC(C)C[N+](=C2C=C(N3CCCC3)CC(C)(C)C2)C1` (stereo unspecified), the inhibition in [1] was 26.9% (inactive); in assay [2], 66.7% (active); in [3] it was 28.9% (inactive); in assay [4], 71.5% (active); in assay [5], 38.9% (active); in assay [6], 110% (active). In addition, the results for the inhibition in assay [7] and in assay [8] were 79.1% (active) and 91.2% (active), respectively.
As to `COc1ccc(NC(=O)c2cc(-c3cc(C)cc(F)c3)n[nH]2)cc1OC`, the inhibition in [1] is 23.5% (inactive); in [2] it was 44.4% (active); in assay [3], 15.5% (inactive); in assay [4], 33.5% (active); in [5] it was 39.5% (active); in [6], 55.6% (active). Besides, the inhibition was 59.6% (active) in assay [7] and 61.5% (active) in [8].
Regarding `COC1C=CC=C(C)C(=O)NC2=CC(=O)C(N)=C(CC(C)CC(OC)C(O)C(C)C=C(C)C1OC(N)=O)C2=O` (stereo unspecified), the inhibition was 78.9% (active) in assay [1]; 81.6% (active) in assay [2]; 18.4% (inactive) in assay [3]; 82.3% (active) in [4]; 73.2% (active) in [5]; 93.7% (active) in [6]. In addition, the inhibition in assay [7] was 85.5% (active); in [8], 85.7% (active).
On to `Cc1ccc2[nH]c3nc(N/N=C/c4cccc(O)c4)nnc3c2c1`, for which the inhibition in assay [1] was 35.7% (inactive); in assay [2], 54.6% (active); in [3], 27.8% (inactive); in assay [4], 48.2% (active); in [5], 51% (active); in assay [6] it was 65.6% (active). Moreover, the inhibition in [7] was 63.6% (active); in [8], 69.8% (active).
For the molecule `CCN(CC)c1ccc(C(=C2C=CC(=[N+](CC)CC)C=C2)c2ccc(N(CC)CC)cc2)cc1`, the inhibition is 85.3% (active) in assay [1]; 89.9% (active) in [2]; 60.9% (active) in assay [3]; 84.3% (active) in assay [4]; 85.6% (active) in assay [5]; 110% (active) in assay [6]. For the same molecule, the inhibition in assay [7] and in assay [8] was 97.1% (active) throughout.
